# Screening results (PubChem)
# The list is not random: actives were taken first. Their share in the collection is about 4.7%.
# SKKanGAS inh = blocks kanamycin growth of S. pyogenes SKKanGAS strain; BacTiter-Glo, 6 h; inhibition, % at 7.5 µM; hit rate 1.3% among 300,000; AID 1662;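 active = mean replicate score, as percent of positive control median, at least 50; inconclusive = mean below 50 but one replicate at or above 50; inactive = mean and every replicate below 50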;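 note: strain carries kanamycin resistance gene driven by streptokinase promoter and grows in 40 µg/ml kanamycin; loss of luminescence reflects streptokinase promoter inhibition or plain growth inhibition; 0% = median of DMSO wells and 100% = positive control at its reference dose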
# tim23-1 inh = growth inhibitors of tim23-1 mutant yeast; S. cerevisiae tim23-1 growth, BacTiter-Glo luminescence, 24 h; inhibition, % at 20 µM; hit rate 1.3% among 330,000;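 active = growth inhibition of the mutant yeast at or above 50%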;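 note: temperature-sensitive mutant grown at 25 °C; plate controls were DMSO-treated mutant yeast for no effect and medium wells lacking yeast for full effect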
# PfHsp90 yeast 2 = reduces growth (ATP signal) of yeast expressing P. falciparum Hsp90; S. cerevisiae expressing PfHsp90, BacTiter-Glo ATP, 48 h; yeast lacking PDR1 and PDR3 efflux regulators; inhibition, % at 9.4 µM; hit rate 0.32% among 310,000; AID 504621;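 active = every replicate shows inhibition above about 80%, whatever the replicate mean, limit read from the data; inconclusive = mean inhibition reaches the set limit but some replicate falls short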;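 note: 0% = DMSO neutral controls and 100% = 20 µM radicicol positive controls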
# tim10-1 inh = inhibits growth of tim10-1 mutant yeast | AID 463190 | S. cerevisiae tim10-1 ts strain growth, BacTiter-Glo, 24 h | hit rate 2.2% among 330,000 | inhibition, % at 20 µM;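 active = inhibition of at least 40%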;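 note: mutant grown at 25 °C; 0% = DMSO wells with yeast and 100% = wells holding no yeast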
# TIM10 inh = growth inhibitors of TIM10 yeast strain | S. cerevisiae TIM10 strain growth, BacTiter-Glo luminescence, 24 h | inhibition, % at 10 µM | hit rate 1.4% among 330,000 | AID 463195;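 active = inhibition of 40% or more at the single tested concentration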;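 note: wild-type TIM10 isogenic control strain grown at permissive 25 °C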
# Calb FLC = C. albicans growth modulation with fluconazole. growth inhibition, % (no concentration beside the values). C. albicans CaCi-2 (fluconazole-resistant clinical isolate) + fluconazole, Alamar Blue growth, 48 h. AID 1979. hit rate 0.57% among 300,000;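 active = growth inhibition above about 58% in most replicates, limit read from the data, passing the limit was not always enough; inconclusive = exactly half the replicates above a set limit; inactive = most replicates below a set limit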;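 note: all wells also contain fluconazole at 8 µg/ml as a sub-toxic cotreatment; 0% = median of DMSO wells and 100% = median of geldanamycin control wells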
# tim10-1 conf = tim10-1 yeast growth inhibition, confirmed | S. cerevisiae tim10-1 ts strain growth, BacTiter-Glo, 24 h | shares compounds with tim10-1 inh | inhibition, % at 20 µM | hit rate 56% among 7,400;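 active = inhibition of yeast growth at or above a set limit in either of two repeat tests at 20 µM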;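 note: tim10-1 mutant grown at permissive 25 °C to find synthetic lethal compounds; 0% = DMSO yeast wells and 100% = medium wells without yeast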
# TIM10 conf = TIM10 yeast growth inhibition, confirmed. shares compounds with TIM10 inh. S. cerevisiae tim10 strain growth, BacTiter-Glo luminescence, 24 h. inhibition, % at 10 µM. hit rate 63% among 4,600. AID 463215;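 active = inhibition of yeast growth at or above a set limit in either of two replicates at 10 µM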;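 note: this counterscreen used the strain with wild-type TIM10; 0% = yeast with DMSO and 100% = medium wells lacking yeast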
# tim23-1 confirm = tim23-1 yeast growth inhibition, confirmed; S. cerevisiae tim23-1 growth, BacTiter-Glo luminescence, 24 h; inhibition, % at 20 µM; hit rate 83% among 4,400; shares compounds with tim23-1 inh;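 active = inhibition above about 39% in either of two replicate wells at 20 µM, limit read from the data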;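 note: temperature-sensitive tim23-1 mutant grown at 25 °C; 0% = DMSO wells with yeast and 100% = medium wells without yeast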
# * hit, by the source's call; ? = inconclusive; . = no result shown.
SMILES,SKKanGAS inh,tim23-1 inh,PfHsp90 yeast 2,tim10-1 inh,TIM10 inh,Calb FLC,tim10-1 conf,TIM10 conf,tim23-1 confirm
CS(=O)(=O)c1ccc(-c2sc3ccccc3c2C(=O)NCCCN2CCOCC2)cc1,.,-9,-11,-3,-11,.,.,.,.
COc1cccc(-n2cnc3scc(-c4cccs4)c3c2=O)c1,4,52*,2,43*,28,0,42*,.,50*
Oc1c(Cl)cc(Cl)cc1C=Nc1cc(C(F)(F)F)ccc1N1CCc2ccccc2C1,87*,58*,-15,60*,33,24,36*,.,59*
CCCCCCCCCCCCC(=O)CCCCC(=O)O,33,11,-21,20,17,-4,.,.,.
N#C/C(=C/c1ccncc1)c1nc2ccccc2s1,4,80*,-80,60*,70*,2,40*,67*,79*
O=C(CCC(=O)N(CC(=O)NC1CCCCC1)c1ccc(F)cc1)Nc1ccccn1,-1,5,10,8,8,3,.,.,.
Cc1cccc(/C(N)=N/OC(=O)C23CC4CC(CC(C4)C2)C3)c1,0,68*,-19,55*,80*,-8,57*,5,66*
Cc1cc(C)nc(SC2=CS(=O)(=O)c3ccccc32)n1,0,21,38,15,28,-9,.,.,.
Cc1nn(C(=O)c2cccs2)c(N)c1-c1ccccc1,-8,10,-12,5,-6,1,.,.,.
Cc1ccc(S(=O)(=O)CCC(=O)OCC(=O)Nc2cc(S(=O)(=O)N3CCOCC3)ccc2Cl)cc1,.,.,29,.,.,.,.,.,.
COc1ccc(CCNC(=O)c2ccc(NS(=O)(=O)c3ccc4[nH]c(=O)[nH]c4c3)cc2)cc1,-3,13,-18,2,14,-21,.,.,.
CCC(C(=O)O/N=C(\N)c1cccc(C)c1)c1ccccc1 (stereo not drawn),2,61*,19,63*,54*,-6,53*,-30,55*
O=[N+]([O-])/C=C/c1cn(Cc2ccc(Cl)cc2)c2ccccc12,-10,73*,?,65*,64*,10,58*,30*,75*
N/C(=N\OC(=O)CCc1ccccc1)c1ccc(Br)cc1,0,65*,17,47*,61*,0,56*,55*,46*
CNC(C)C#Cc1ccc2c(=O)c3cc(C)c(C)cc3oc2c1 (stereo not drawn),13,51*,-12,42*,16,-7,38*,.,59*
O=C(CSc1ccc([N+](=O)[O-])cn1)Nc1ccccc1N1CCOCC1,7,18,-23,27,6,2,.,.,.
O=C(c1cc(-c2ccncc2)nc2ccccc12)N1CCN(c2ccccc2O)CC1,14,17,-24,10,19,-12,.,.,.
Cc1ccc(-c2noc(CNS(=O)(=O)c3ccccc3)n2)cc1,33,28,-3,33,19,2,.,.,.
CC(=O)Cc1nsc(NC(=O)c2ccc(-c3ccc(Cl)cc3Cl)o2)n1,17,57*,-44,46*,7,1,35*,.,53*
O=C(COC(=O)CCN1C(=O)/C(=C\C=C\c2ccccc2)SC1=S)Nc1ccc(Br)cc1,3,54*,0,49*,43*,-9,40*,51*,74*
O=C(NNC(=O)C1CC=CCC1)c1ccccc1Cl (stereo not drawn),-2,6,-3,-6,14,1,.,.,.
c1ccc(-c2cccc(-c3ccccn3)n2)nc1,-1,58*,146*,60*,38,100*,43*,.,57*
O=C1C=CC(=O)N1N(c1ccccc1)c1ccccc1,3,55*,96*,65*,54*,-13,67*,61*,47*
O=C(CNC(=O)c1ccco1)NCC(=O)OCc1ccc(Cl)cc1Cl,-4,6,2,1,-2,3,.,.,.
Cn1cc(/C=C2\SC(=O)N(c3ccccc3)C2=O)c2ccccc21,-8,14,7,34,-2,0,.,.,.
SMILES,SKKanGAS inh,tim23-1 inh,PfHsp90 yeast 2,tim10-1 inh,TIM10 inh,Calb FLC,tim10-1 conf,TIM10 conf,tim23-1 confirm
CC(=O)c1cccc(NC(=O)CNC(=O)c2sc3ccccc3c2Cl)c1,0,-4,.,-9,1,9,.,.,.
O=c1c2c(-c3cccs3)csc2ncn1-c1ccc(Br)cc1,-5,59*,.,42*,17,14,35*,.,48*
COc1cc(C(=O)O[C@H]2CC(C)=CC[C@@]3(C)CC[C@@](O)(C(C)C)[C@H]23)ccc1O,14,54*,-27,50*,29,15,40*,.,57*
CSCCC(NC(=O)c1ccco1)C(=O)Nc1ccncc1 (stereo not drawn),-17,8,8,1,13,-3,.,.,.
Cc1cccnc1NC(=O)Nc1cccc(Cl)c1,4,16,-12,3,-1,-11,.,.,.
Cc1cc(/C=N/n2c(COc3ccccc3C)nc3ccccc3c2=O)c(O)c([N+](=O)[O-])c1,52*,32,14,41*,43*,91*,29,26,.
CC[n+]1c(/C=C/Nc2ccccc2)sc2ccccc21,4,0,12,19,2,3,.,.,.
CCOC(=O)C1(Cc2ccc(Cl)cc2)CCN(Cc2nccn2CC)CC1,26,-11,8,28,15,1,.,.,.
N/C(=N\OC(=O)CCc1ccccc1)c1cccc(Br)c1,-2,81*,14,70*,63*,-5,64*,60*,76*
O=C(COC(=O)c1ccc2ncsc2c1)Nc1ncc(Cl)cc1Cl,-13,14,9,12,-1,-4,.,.,.
O=c1c2ccccc2n(Cc2cccc(F)c2)c(=O)n1C1CCCC1,30,33,10,35,25,6,.,.,.
CCC[n+]1c2ccccc2cc2ccccc21,-6,56*,-15,68*,66*,94*,66*,62*,60*
Nc1c(-c2ccccc2)c(CSc2nc3ccccc3[nH]2)nn1-c1ccc(Cl)cc1,30,.,5,.,.,3,.,.,.
O=S(=O)(Nc1ccc(-c2nc3cccnc3s2)cc1)c1cccs1,4,14,-4,10,4,-2,.,.,.
Cc1ccc(NC(=O)C2CCN(c3cnccn3)CC2)cc1,16,-4,-23,-11,-6,9,.,.,.
Cc1cc(C)c2cc(C)c(SCC(=O)NCc3ccco3)nc2c1,0,50*,-13,44*,32,18,43*,.,56*
